# According to PubChem BioAssay (Tox21):
# “And” between values parts separate entries of the source, which are not always exact repeats. Equal entries are not always repeated. Results filed as inconclusive are left out. A call without a number means that no potency is given here. The source made the active and inactive calls. Calls follow the shape of the dose curve; as a rule, active = well fitted curve in the direction sought with a large enough effect in the repeat runs; inconclusive = weak or mixed curves; inactive = no such curve, though single readings can be large; an effect the other way counts as inactive or inconclusive.
# Legend:
# [1] = molecular target: Cytochrome P450 2D6 (Homo sapiens) (UniProt P10635); assay: Cytochrome P450 Family 2 Subfamily D Member 6 (CYP2D6) small molecule antagonists: luciferase reporter qHTS assay (AID 1671196); also: nearly all actives have a fitted effect of over 50% in size
# Chain of Cytochrome P450 2D6 (Homo sapiens) (P10635 whole entry, looked up): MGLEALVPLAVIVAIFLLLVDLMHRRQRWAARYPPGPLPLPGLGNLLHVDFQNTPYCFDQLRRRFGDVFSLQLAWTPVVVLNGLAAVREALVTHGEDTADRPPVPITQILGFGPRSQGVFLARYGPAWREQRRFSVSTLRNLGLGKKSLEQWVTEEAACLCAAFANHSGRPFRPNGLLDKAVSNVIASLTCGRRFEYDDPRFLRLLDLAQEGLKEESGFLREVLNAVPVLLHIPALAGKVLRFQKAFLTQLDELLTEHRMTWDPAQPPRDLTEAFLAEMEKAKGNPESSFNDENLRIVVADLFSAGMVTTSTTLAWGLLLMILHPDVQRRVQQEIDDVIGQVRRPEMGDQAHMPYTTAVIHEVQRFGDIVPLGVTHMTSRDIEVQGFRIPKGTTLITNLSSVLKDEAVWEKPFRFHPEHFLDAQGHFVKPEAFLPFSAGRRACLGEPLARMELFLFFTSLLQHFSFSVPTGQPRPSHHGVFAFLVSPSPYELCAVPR
# Outline: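 Luminogenic proluciferin substrate, CYP2D6 enzyme; 10 min RT preincubation with compound, NADPH regeneration system added, 1 h RT. Stop/detection reagent, 20 min RT, luminescence read (RLU). Signal proportional to CYP activity.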
# [2] = molecular target: Cytochrome P450 2C19 (Homo sapiens) (UniProt P33261); assay: Cytochrome P450 Family 2 Subfamily C Member 19 (CYP2C19) small molecule antagonists: luciferase reporter qHTS assay (AID 1671197); also: nearly all actives have a fitted effect of over 65% in size
# Chain of Cytochrome P450 2C19 (Homo sapiens) (P33261 whole entry, looked up): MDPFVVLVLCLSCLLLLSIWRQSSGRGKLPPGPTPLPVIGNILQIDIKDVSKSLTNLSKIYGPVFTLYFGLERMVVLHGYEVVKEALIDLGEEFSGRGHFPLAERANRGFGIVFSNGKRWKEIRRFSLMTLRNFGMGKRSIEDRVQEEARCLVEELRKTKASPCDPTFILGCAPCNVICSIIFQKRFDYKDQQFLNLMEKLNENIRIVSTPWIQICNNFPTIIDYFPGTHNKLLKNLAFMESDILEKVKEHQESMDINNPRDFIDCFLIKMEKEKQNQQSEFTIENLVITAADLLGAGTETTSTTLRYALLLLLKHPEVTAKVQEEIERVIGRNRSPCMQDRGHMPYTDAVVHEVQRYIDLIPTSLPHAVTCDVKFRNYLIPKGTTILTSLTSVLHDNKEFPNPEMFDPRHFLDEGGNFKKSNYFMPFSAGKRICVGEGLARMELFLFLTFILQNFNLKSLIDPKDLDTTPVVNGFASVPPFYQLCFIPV
# Outline: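 CYP2C19 P450-Glo, 1536-well qHTS. Cpd + enzyme/proluciferin substrate 10 min RT; + NADPH regen, 37C 1 h; stop with luciferin detection reagent, 20 min RT, luminescence (RLU). Pos ctrl ketoconazole.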
# [3] = molecular target: Cytochrome P450 2C9 (Homo sapiens) (UniProt P11712); assay: Cytochrome P450 Family 2 Subfamily C Member 9 (CYP2C9) small molecule antagonists: luciferase reporter qHTS assay (AID 1671198); also: nearly all actives have a fitted effect of over 50% in size
# Chain of Cytochrome P450 2C9 (Homo sapiens) (P11712 whole entry, looked up): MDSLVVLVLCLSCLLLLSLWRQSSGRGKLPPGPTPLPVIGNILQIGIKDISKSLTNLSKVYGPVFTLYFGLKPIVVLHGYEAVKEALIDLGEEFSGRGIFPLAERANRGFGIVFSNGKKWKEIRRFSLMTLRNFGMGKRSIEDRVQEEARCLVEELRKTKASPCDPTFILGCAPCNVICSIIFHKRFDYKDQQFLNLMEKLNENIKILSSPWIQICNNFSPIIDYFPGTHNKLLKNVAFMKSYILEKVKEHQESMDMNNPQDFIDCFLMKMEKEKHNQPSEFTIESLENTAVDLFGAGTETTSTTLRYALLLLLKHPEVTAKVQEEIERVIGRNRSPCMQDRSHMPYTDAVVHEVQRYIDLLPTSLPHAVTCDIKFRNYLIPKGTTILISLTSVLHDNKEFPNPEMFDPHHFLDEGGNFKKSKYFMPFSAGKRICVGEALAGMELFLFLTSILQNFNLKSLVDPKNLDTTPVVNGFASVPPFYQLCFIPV
# Outline: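 CYP2C9 activity was measured with a P450-Glo proluciferin substrate. Enzyme–substrate mix was held with compound for 10 min at room temperature, then NADPH regeneration solution was added for 1 h at 37C. Luciferin product was read as luminescence.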
# [4] = molecular target: Cytochrome P450 1A2 (Homo sapiens) (UniProt P05177); assay: Cytochrome P450 Family 1 Subfamily A Member 2 (CYP1A2) small molecule antagonists: luciferase reporter qHTS assay (AID 1671199); also: nearly all actives have a fitted effect of over 50% in size
# Chain of Cytochrome P450 1A2 (Homo sapiens) (P05177 whole entry, looked up): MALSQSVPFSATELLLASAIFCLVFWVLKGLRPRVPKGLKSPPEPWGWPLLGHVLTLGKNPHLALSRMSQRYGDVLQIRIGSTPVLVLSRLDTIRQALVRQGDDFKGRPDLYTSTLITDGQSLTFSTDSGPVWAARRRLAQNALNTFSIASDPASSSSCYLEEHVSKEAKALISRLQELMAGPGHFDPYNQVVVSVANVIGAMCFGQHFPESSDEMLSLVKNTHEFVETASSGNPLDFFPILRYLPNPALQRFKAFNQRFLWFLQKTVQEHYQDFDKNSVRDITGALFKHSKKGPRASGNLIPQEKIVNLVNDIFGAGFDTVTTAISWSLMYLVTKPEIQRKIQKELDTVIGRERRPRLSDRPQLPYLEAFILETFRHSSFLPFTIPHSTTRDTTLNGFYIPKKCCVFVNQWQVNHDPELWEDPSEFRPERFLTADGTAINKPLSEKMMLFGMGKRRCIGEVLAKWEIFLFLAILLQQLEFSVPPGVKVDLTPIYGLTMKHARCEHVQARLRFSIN
# Outline: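 Luminescence readout (relative luminescence units) after luciferin detection reagent, 20 min RT. Preceded by 1 h room-temperature CYP1A2 reaction with NADPH regeneration solution following 10 min compound preincubation with enzyme and proluciferin substrate. Furafylline positive control.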
# [5] = molecular target: Voltage-gated inwardly rectifying potassium channel KCNH2 (Homo sapiens) (UniProt Q12809); assay: Human Ether-a-go-go-Related Gene (hERG) channel small molecule antagonists: fluorescence cell-based qHTS assay (AID 1671200); also: nearly all actives have a fitted effect of over 50% in size
# Chain of Voltage-gated inwardly rectifying potassium channel KCNH2 (Homo sapiens) (Q12809 whole entry, looked up): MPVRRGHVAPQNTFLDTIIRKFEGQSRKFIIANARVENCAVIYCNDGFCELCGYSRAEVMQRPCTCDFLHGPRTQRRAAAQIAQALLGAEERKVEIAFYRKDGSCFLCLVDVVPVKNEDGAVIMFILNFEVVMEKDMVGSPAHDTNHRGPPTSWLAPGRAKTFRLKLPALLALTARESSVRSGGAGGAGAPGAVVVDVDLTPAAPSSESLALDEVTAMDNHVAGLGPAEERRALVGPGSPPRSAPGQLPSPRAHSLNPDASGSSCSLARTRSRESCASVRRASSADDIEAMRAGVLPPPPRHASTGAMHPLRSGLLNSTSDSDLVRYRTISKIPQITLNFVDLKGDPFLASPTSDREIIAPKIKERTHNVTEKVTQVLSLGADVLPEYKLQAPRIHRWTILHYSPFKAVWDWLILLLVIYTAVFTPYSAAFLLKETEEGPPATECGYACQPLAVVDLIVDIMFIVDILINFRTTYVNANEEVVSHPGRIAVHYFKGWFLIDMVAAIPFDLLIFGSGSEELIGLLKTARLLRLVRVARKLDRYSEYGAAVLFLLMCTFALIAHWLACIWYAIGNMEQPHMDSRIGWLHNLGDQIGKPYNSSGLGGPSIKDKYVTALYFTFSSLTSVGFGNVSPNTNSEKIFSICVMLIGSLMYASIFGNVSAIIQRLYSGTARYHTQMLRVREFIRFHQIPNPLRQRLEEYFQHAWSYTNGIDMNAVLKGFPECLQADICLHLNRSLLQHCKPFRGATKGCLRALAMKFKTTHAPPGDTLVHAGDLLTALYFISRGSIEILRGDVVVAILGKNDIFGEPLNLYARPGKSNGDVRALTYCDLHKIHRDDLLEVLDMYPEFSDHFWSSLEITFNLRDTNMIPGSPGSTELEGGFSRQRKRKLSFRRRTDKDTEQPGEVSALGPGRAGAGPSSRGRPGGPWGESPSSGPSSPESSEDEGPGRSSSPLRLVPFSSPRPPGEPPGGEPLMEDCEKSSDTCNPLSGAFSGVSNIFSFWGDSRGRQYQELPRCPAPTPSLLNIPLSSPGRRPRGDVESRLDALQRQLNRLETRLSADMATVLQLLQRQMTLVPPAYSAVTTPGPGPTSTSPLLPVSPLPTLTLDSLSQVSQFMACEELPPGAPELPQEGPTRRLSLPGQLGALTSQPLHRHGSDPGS
# Outline: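 Thallium flux as potassium surrogate: FluxOR II dye loaded 1 h at room temperature into hERG-expressing U2OS cells, then stimulus buffer added after 10 min. Kinetic 480 nm excitation/540 nm emission read, 2 min.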
# [6] = molecular target: Cytochrome P450 3A4 (Homo sapiens) (UniProt P08684); assay: Cytochrome P450 Family 3 Subfamily A Member 4 (CYP3A4) small molecule antagonists: luciferase reporter qHTS assay (AID 1671201); also: nearly all actives have a fitted effect of over 50% in size
# Chain of Cytochrome P450 3A4 (Homo sapiens) (P08684 whole entry, looked up): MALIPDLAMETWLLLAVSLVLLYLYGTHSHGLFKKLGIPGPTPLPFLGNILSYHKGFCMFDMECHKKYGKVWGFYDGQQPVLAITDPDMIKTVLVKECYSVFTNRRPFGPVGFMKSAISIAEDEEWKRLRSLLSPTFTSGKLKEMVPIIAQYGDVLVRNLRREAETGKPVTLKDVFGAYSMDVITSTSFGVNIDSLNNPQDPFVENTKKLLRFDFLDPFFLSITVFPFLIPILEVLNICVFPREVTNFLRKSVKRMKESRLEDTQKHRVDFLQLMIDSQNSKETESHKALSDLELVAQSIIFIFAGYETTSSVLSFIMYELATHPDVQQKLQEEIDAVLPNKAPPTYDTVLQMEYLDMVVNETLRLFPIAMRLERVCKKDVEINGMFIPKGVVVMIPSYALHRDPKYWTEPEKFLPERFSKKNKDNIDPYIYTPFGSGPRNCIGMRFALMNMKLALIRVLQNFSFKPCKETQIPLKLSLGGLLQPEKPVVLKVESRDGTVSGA
# Outline: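 Recombinant human CYP3A4 converts a proluciferin substrate to luciferin over 1 h at room temperature after NADPH regeneration solution is added (compound preincubated 10 min); detection reagent stops reaction, luminescence read 20 min later as relative units.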
# Potency is read from the fitted curve at half-maximal effect.
SMILES,Potency [1],Potency [2],Potency [3],Potency [4],Potency [5],Potency [6]
Clc1ccc(Nc2nnc(Cc3ccncc3)c3ccccc23)cc1,17.4 µM (active),2.19 µM (active),1.55 µM (active),1.44 µM (active),inactive,
CCCCN(CCN(CCCC)C(=O)N1CCOCC1)C(=O)N1CCOCC1,inactive,inactive,inactive,inactive,inactive,
COc1ccccc1NC(=O)c1cc2ccccc2cc1O,inactive,11.2 µM (active),22.4 µM (active),1.78 µM (active),inactive,28.3 µM (active)
COc1ccccc1N1CCN(CCCCNC(=O)c2ccc(-c3ccc(C(C)=O)cc3)cc2)CC1,2.19 µM (active),inactive,inactive,inactive,3.79 µM (active),inactive
O=C(Nc1cccc2c(=O)cc(-c3nn[nH]n3)oc12)c1ccc(OCCCCc2ccccc2)cc1,inactive,inactive,7.76 µM (active),inactive,inactive,inactive
CCCC(C(=O)OCCN(CC)CC)(c1ccccc1)c1ccccc1,0.275 µM (active),21.9 µM (active),13.8 µM (active),inactive,8.49 µM (active),
COc1cc(C(=O)NC2CCN(C)CC2)ccc1Nc1ncc2c(n1)N(C1CCCC1)CC(F)(F)C(=O)N2C,inactive,51.7 µM (active),29.1 µM (active),inactive,inactive,
CCOC(=O)c1ccc(C#Cc2ccc3c(c2)C(C)(C)CCS3)nc1,inactive,inactive,inactive,inactive,,
Cc1cc2c(OCC(CNC(C)(C)C)OC(=O)c3ccccc3)cccc2[nH]1 (centres undefined),0.692 µM (active),38.9 µM (active),7.76 µM (active),inactive,,
O=[N+]([O-])c1ccc(O/N=C/c2cc(Br)c(O)c(Br)c2)c([N+](=O)[O-])c1,inactive,79.3 µM (active),9.98 µM (active),inactive,inactive,inactive
Nc1ccc(N=Nc2ccccc2)c(N)c1,2.2 µM (active),24.7 µM (active),31 µM (active),7.8 µM (active),17 µM (active),11 µM (active)
C=COCC(C)C,inactive,inactive,inactive,inactive,inactive,inactive
O=c1cc(-c2ccccc2)oc2ccc3ccccc3c12,5.64 µM (active),3.56 µM (active),3.17 µM (active),5.64 µM (active),inactive,17.8 µM (active)
O[C@@H]1CO[C@H]2[C@@H]1OC[C@@H]2O,inactive,inactive,inactive,inactive,inactive,inactive
O=[N+]([O-])c1ccc(Nc2ccc(Nc3ccccc3)c(S(=O)(=O)O)c2)c([N+](=O)[O-])c1,inactive,inactive,35.6 µM (active),inactive,inactive,inactive
COc1ccc(OC(=O)N(CC(=O)O)Cc2ccc(OCCc3nc(-c4ccccc4)oc3C)cc2)cc1,inactive,inactive,13.8 µM (active),17.4 µM (active),inactive,inactive
OCCOCC#CCOCCO,inactive,inactive,inactive,inactive,inactive,inactive
N#CCc1ccc(Cl)cc1Cl,inactive,79.6 µM (active),inactive,22.4 µM (active),inactive,inactive
Oc1ccc(Cl)c2cccnc12,inactive,inactive,inactive,inactive,inactive,inactive
CC(=O)Nc1cc(S(=O)(=O)O)cc2cc(S(=O)(=O)O)c(N=Nc3ccccc3)c(O)c12,35.6 µM (active),39.9 µM (active),35.6 µM (active),31.7 µM (active),inactive,
CC(C)(C)CC(=O)OCC(=O)[C@@]1(O)CC[C@H]2[C@@H]3CCC4=CC(=O)C=C[C@]4(C)[C@H]3[C@@H](O)C[C@@]21C,38.9 µM (active),9.77 µM (active),15.5 µM (active),inactive,inactive,
O=C(O)c1ccc(OCCCOc2ccc(C(=O)O)cc2)cc1,8.71 µM (active),inactive,inactive,inactive,inactive,inactive
c1ccc2c(c1)CCc1ccccc1N2,inactive,8 µM (active) and 8.71 µM (active),40.1 µM (active) and 13.8 µM (active),7.13 µM (active) and 5.49 µM (active),inactive,inactive
CC(CO)CO,inactive,inactive,inactive,inactive,inactive,inactive
CC(CC1c2ccccc2CCc2ccccc21)CN(C)C (centres undefined),0.977 µM (active),8.71 µM (active),inactive,inactive,,
C/C=C/C=C/C=O,inactive,inactive,inactive,inactive,inactive,inactive
CC(C)=CCC/C(C)=C/CC/C(C)=C/CCC(=O)OC/C=C(\C)CCC=C(C)C,inactive,inactive,inactive,inactive,inactive,inactive
CC1CC(C)C(=O)C1=O (centres undefined),inactive,inactive,inactive,inactive,inactive,inactive

SMILES,Potency [1],Potency [2],Potency [3],Potency [4],Potency [5],Potency [6]
CCC(=O)OC,inactive,inactive,inactive,inactive,inactive,inactive
CCCCCC#CC(=O)OC,inactive,inactive,63.3 µM (active),inactive,inactive,inactive
Cc1cccc(O)c1N,45.3 µM (active),40.3 µM (active),32 µM (active),10.1 µM (active),inactive,36 µM (active)
Cc1cc(C)cc(N)c1,5.09 µM (active),7.19 µM (active),11.4 µM (active),36 µM (active),inactive,3.21 µM (active)
C=C(C)[C@@H]1CCC2=CCC[C@@H](C)[C@]2(C)C1,inactive,11.2 µM (active),63.3 µM (active),inactive,inactive,71 µM (active)
C=C1C[C@@]23CC[C@H]4[C@@](C)(CCC[C@@]4(C)C(=O)O[C@@H]4O[C@H](CO)[C@@H](O)[C@H](O)[C@H]4O)[C@@H]2CC[C@]1(O[C@@H]1O[C@H](CO)[C@@H](O)[C@H](O[C@@H]2O[C@H](CO)[C@@H](O)[C@H](O)[C@H]2O)[C@H]1O[C@@H]1O[C@H](CO)[C@@H](O)[C@H](O)[C@H]1O)C3,inactive,inactive,inactive,inactive,inactive,inactive
CN1CCCN=C1COC(=O)C(O)(c1ccccc1)C1CCCCC1 (centres undefined),0.617 µM (active),inactive,inactive,inactive,4.77 µM (active),
CC(C)(C)C(=O)C(=O)O,inactive,inactive,inactive,inactive,inactive,inactive
CCCCCCCCCCCCCCN(CCO)CCO,7.96 µM (active),79.6 µM (active),31.7 µM (active),17.8 µM (active),,
COC(=O)C1=C(C)NC(C)=C(C(=O)O[C@@H]2CCCN(Cc3ccccc3)C2)[C@@H]1c1cccc([N+](=O)[O-])c1,15.5 µM (active),4.9 µM (active),0.871 µM (active),,,
C[C@@H](O[C@H]1OCCN(Cc2n[nH]c(=O)[nH]2)[C@H]1c1ccc(F)cc1)c1cc(C(F)(F)F)cc(C(F)(F)F)c1,19.5 µM (active),15.5 µM (active),13.8 µM (active),inactive,8.49 µM (active),
CCC(OCCCOC)OC(C)=O (centres undefined),inactive,inactive,inactive,36.4 µM (active),inactive,inactive
NC1[C@H]2CN(c3nc4c(cc3F)c(=O)c(C(=O)O)cn4-c3ccc(F)cc3F)C[C@@H]12 (some centres undefined),inactive,inactive,inactive,inactive,inactive,inactive
CN(C)CCC=C1c2ccccc2C=Cc2ccccc21,6.17 µM (active),inactive,inactive,inactive,,inactive
COc1cc(C(=O)NCCCCCC(=O)O)cc(OC)c1OC,inactive,inactive,inactive,inactive,inactive,inactive
CC(C)=CC(=O)C=C(C)C,inactive,39.7 µM (active),inactive,28.1 µM (active),inactive,inactive
C[C@]1(Cn2ccnn2)[C@H](C(=O)O)N2C(=O)C[C@H]2S1(=O)=O,inactive,inactive,inactive,inactive,inactive,inactive
CN1CCCC(CC2c3ccccc3Sc3ccccc32)C1 (centres undefined),0.389 µM (active),7.76 µM (active),inactive,inactive,4.77 µM (active),inactive
C[C@]12CC[C@@H]3c4ccc(O)cc4CC[C@H]3[C@@H]1CC[C@@H]2OC(=O)CCC1CCCC1,inactive,14.2 µM (active),17.8 µM (active) and 17.4 µM (active),17.8 µM (active),inactive,inactive
COc1cc(Nc2c(C#N)cnc3cc(OCCCN4CCN(C)CC4)c(OC)cc23)c(Cl)cc1Cl,inactive,inactive,inactive,inactive,,inactive
C=CCc1ccccc1OCC(O)CNC(C)C (centres undefined),5.49 µM (active),inactive,inactive,12.3 µM (active),inactive,inactive
O=C(CCCN1CC=C(n2c(=O)[nH]c3ccccc32)CC1)c1ccc(F)cc1,2.45 µM (active),inactive,inactive,inactive,,inactive
CCOC(=O)[C@H](CCc1ccccc1)N[C@@H](C)C(=O)N(CC(=O)O)C1Cc2ccccc2C1,inactive,6.92 µM (active),15.5 µM (active),,inactive,
CC(CN(C)C)C(C)(O)Cc1ccc(Cl)cc1 (centres undefined),6.17 µM (active),inactive,inactive,inactive,,inactive
Cc1cscn1,inactive,inactive,inactive,,inactive,inactive
CC1(C)[C@H](C(=O)O)N2C(=O)C[C@H]2S1(=O)=O,inactive,30.9 µM (active),inactive,inactive,inactive,inactive
CC(=O)c1cc2ccccc2s1,inactive,inactive,inactive,6.92 µM (active),inactive,inactive
